Source: PubChem BioAssay (National Center for Advancing Translational Sciences (NCATS))
Rab9 promoter act: Rab9 promoter activation; Potency, µM (doses to about 9.22 µM), without a hit: at the top dose activation, negative = inhibition, usual class: activators; Huh7 Rab9 promoter-luciferase reporter, luminescence, 24 h; AID 485297; hit rate 2.8% among 320,000; note: % of control where 0% means no effect; nearly all actives have a fitted effect of over 60% in size
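Promoter activation is measured as luciferase luminescence in Huh7 cells stably transfected with a Rab9 promoter–luciferase construct, following 24 h compound exposure at 37 °C and 10 min reagent incubation at ambient temperature.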
NPC1 prom act: activators of NPC1 promoter; Huh7 NPC1 promoter luciferase reporter, 24 h; Potency, µM (highest dose often 9.22 µM), for inactives: at the top dose activation, hits mostly activators; hit rate 2.4% among 320,000; note: % of control where 0% means no effect; nearly all actives have a fitted effect of over 60% in size
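Luminescence read-out of NPC1 promoter-driven luciferase in stably transfected Huh7 cells; compounds delivered in DMSO and left 24 h at 37C, 5% CO2, qHTS titration format.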
ELG1 genotoxic: induces genotoxicity in HEK293T cells with luciferase-tagged ELG1 | AID 504466 | HEK293T ELG1-luciferase reporter, luminescence, 16 h | Potency, µM (top dose mostly 46 µM), for the others: at the top dose activity change, positive = activation, hits mostly activators | hit rate 1.3% among 330,000; note: % of control where 0% means no effect; nearly all actives have a fitted effect of over 60% in size
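16 hr compound incubation (37 °C, 5% CO2) of HEK293T cells carrying luciferase-tagged ELG1; luciferase then measured by ONE-Glo luminescence after 30 min at RT.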
SMN2 splice enh: SMN2 splice variant enhancement; HEK293 SMN2-luciferase splicing reporter, luminescence, 30-36 h; Potency, µM (titrated, usually from 46.1 µM), inactives show at the highest dose activity change, positive = activation, usual class: activators; hit rate 2.8% among 210,000; AID 1458; note: % of control where 0% means no effect; nearly all actives have a fitted effect of over 55% in size
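HEK293 cells carry an SMN2 […]–luciferase reporter in which exon 7 inclusion puts luciferase in frame. Cells were plated 10-12 h before compound addition, then incubated 30-36 h at 37C. ONE-Glo luminescence was read; sodium butyrate at 4.5 mM final served as control.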
FLuc modulator: inhibits or activates purified firefly luciferase, miR-21 counter-screen; hit rate 6.9% among 360,000; P08659; Potency, µM (highest dose often 57.5 µM), inactives show at the top dose activity change, negative = inhibition, most hits filed as inhibitors; purified FLuc, Km substrates, luminescence inhibition;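 note: plate controls were vehicle for no effect and reference inhibitor for full effect; nearly all actives have a fitted effect of over 55% in size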
Target sequence (P08659 whole entry, looked up): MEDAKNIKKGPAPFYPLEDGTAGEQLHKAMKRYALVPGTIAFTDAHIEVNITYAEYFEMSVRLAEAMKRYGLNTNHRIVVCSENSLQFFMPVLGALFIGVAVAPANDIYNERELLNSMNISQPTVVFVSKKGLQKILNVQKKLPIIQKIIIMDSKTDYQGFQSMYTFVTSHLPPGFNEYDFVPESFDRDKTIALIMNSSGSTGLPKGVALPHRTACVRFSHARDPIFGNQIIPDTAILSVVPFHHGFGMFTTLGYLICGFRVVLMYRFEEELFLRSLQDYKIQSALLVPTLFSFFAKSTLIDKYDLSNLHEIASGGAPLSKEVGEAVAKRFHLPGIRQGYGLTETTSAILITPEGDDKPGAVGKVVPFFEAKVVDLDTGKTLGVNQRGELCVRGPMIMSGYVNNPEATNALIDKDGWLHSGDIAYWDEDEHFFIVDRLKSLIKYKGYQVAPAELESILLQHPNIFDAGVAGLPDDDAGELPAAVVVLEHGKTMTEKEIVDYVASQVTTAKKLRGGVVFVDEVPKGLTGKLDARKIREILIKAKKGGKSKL
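Purified P. pyralis luciferase, 10 nM final, with Km-level 10 uM D-luciferin and 10 uM ATP in 50 mM Tris acetate pH 7.5, 10 mM Mg acetate, 0.01% Tween-20, 0.05% BSA; 6-point qHTS titration about 60 µM downward; luminescence read.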
* hit, by the source's call; ? = inconclusive; . = no result shown; [ ] = remark or other dose. A selection: hits, their analogues and other compounds. The true share with any hit is near 7.4%. Calls come from the whole dose curve; as a rule, active = well fitted curve in the direction sought with a large enough effect; inconclusive = small, poorly fitted or top-dose-only effect, or another doubt; inactive = no such curve, though single readings can be large; an effect the other way counts as inactive or inconclusive. Potency is the fitted concentration of half-maximal effect.

SMILES	Rab9 promoter act	NPC1 prom act	ELG1 genotoxic	SMN2 splice enh	FLuc modulator
CC1=C(C(=O)Nc2cccc(Cl)c2C)C2(CCCCCC2)OC1=O	.	.	.	.	3%
COc1ccc(-c2coc3cc(O)cc(O)c3c2=O)cc1	2.8µM*	2.2µM*	23µM*	18µM*	6µM*
COC(=O)c1nnn(CC(=O)Nc2cc(F)ccc2F)c1C(=O)OC	.	.	.	23%	2%
Nc1c(NCc2ccccc2F)c(=O)[nH]c(=O)n1Cc1ccccc1	-6%	2%	2%	-16%	21µM*
Cc1ccnc(N(C(=O)Nc2ccccc2)C2=NCC(C)(C)S2)c1	?	2.5µM*	?	.	19µM*
COc1cc(NS(C)(=O)=O)ccc1Nc1c2ccccc2nc2ccccc12	-38%[46.1 µM]	-24%[46.1 µM]	?	-77%	12µM*
O=C(NC(=S)NCc1ccc(-c2nc3ccccc3s2)cc1)c1ccco1	4µM*	3.2µM*	16µM*	.	2.7µM*
Cc1ccc2nc(-c3ccccn3)cc(C(=O)N3CCN(c4ncccn4)CC3)c2c1	-1%	-1%	-12%	13%	19µM*
Cc1ccc(NC(=O)CCn2nc([N+](=O)[O-])cc2C)nc1	-3%	-2%	1%	7%	2%
COc1cc(OC)cc(C(=O)Nc2ccc(-c3nc4ccccc4o3)cc2)c1	-2%	-3%	-5%	-13%	-10%
CCOC(=O)Cc1csc(NC(=O)c2c(-c3c(Cl)cccc3Cl)noc2C)n1	-3%	-6%	-1%	4%	4%
Cc1ccc(SCCc2cc[n+](CC(=O)c3ccccc3)cc2)cc1	?	29%	?	.	19µM*
CCc1ccc(NCc2cc3ccc(OC)cc3n(CC(=O)Nc3ccccc3C)c2=O)cc1	.	.	.	.	1%
COc1ccccc1N1CCN(S(=O)(=O)c2ccc(F)c(C(=O)Nc3ccc(C)c(F)c3)c2)CC1	.	.	.	.	-3%
Oc1ccc(/C=N/Nc2ccnc3cc(Cl)ccc23)cc1O	-2%	-4%	?	.	17µM*
Oc1ccc(Br)cc1-c1cc(-c2ccccc2Cl)[nH]n1	-8%	-4%	0%	.	?
COc1cc(/C=N/Nc2ncnc3sc4c(c23)CCC4)ccc1O	-2%	1%	?	8%	2.4µM*
CCC(=O)Nc1nc2ccc(S(C)(=O)=O)cc2s1	15%	-1%	7%	35%	-6%
COc1ccc(-c2ccc(SCC(=O)NC3CCCCC3)nn2)cc1	2.2µM*	?	?	.	1.7µM*
Cc1csc(NC(=O)Cc2ccccc2Cl)n1	5µM*	?	?	.	17µM*
Cn1c(=O)[nH]c(=O)c2c1nc(SCCCO)n2CCCc1ccccc1	0%	6%	26%	.	1%
Cc1nc2c(c(C)c1CCC(=O)N1CCN(c3ccccc3)CC1)c(=O)n(C)c(=O)n2C	.	.	.	-2%	-2%
COc1cc2c(cc1OC)CN(C(=O)c1ccncc1)CC2	-2%	4%	0%	.	-1%
Cc1ccc(C(=O)COC(=O)CNC(=O)c2cccs2)cc1	.	.	.	-10%	-20%
Cc1ccc(S(=O)(=O)N(CC(=O)c2ccc(Cl)cc2)C(=O)N2CCN(C)CC2)cc1	2%	-5%	4%	.	7%
SMILES	Rab9 promoter act	NPC1 prom act	ELG1 genotoxic	SMN2 splice enh	FLuc modulator
CC(C)CN1C(=O)C(=O)N(CC(=O)N2CCN(c3ccccc3)CC2)C1=O	0%	-3%	-8%	.	-1%
O=C(N/N=C/C1CC=CCC1)c1ccc(Cl)cc1O (stereo not drawn)	3%	2%	2%	26%	19µM*
COc1ccccc1-c1ccc(Nc2cccc(C(F)(F)F)c2)nn1	20%	2%	-1%	-9%	4%
CC(C)(C)NC(=O)Cn1cc(S(=O)(=O)Cc2ccc(F)cc2)c2ccccc21	.	.	.	.	-3%
Cc1cc(C2=NNC(=Nc3ccccc3)SC2)c(C)n1C	1.4µM*	3.2µM*	?	?	11µM*
COc1cccc(C=Nc2cc(C)cc(C)c2)c1O	-3%	1%	0%	6%	2%
N/C(=N/OC(=O)c1cccc([N+](=O)[O-])c1)c1cccc([N+](=O)[O-])c1	12%	15%	8%	0%	?
Cc1ccc(-c2nc(-c3ccncc3)no2)cc1C	0.56µM*	0.71µM*	2.3µM*	.	0.76µM*
O=C(NCc1cccnc1)c1ccc(-c2ccc(Cl)cc2)o1	-1%	-3%	0%	.	?
O=C(/C=C/c1ccco1)NC1=NCCS1	2.5µM*	2.2µM*	9.2µM*	8.9µM*	11µM*
COc1ccc(/C(N)=N/OC(=O)CSc2ccccc2)cc1	3.2µM*	?	?	27%	4.8µM*
CN(C)S(=O)(=O)c1cccc(NC(=O)Cc2ccc(-c3ccccc3)cc2)c1	0%	1%	-16%	.	-3%
COc1ccc(Nc2nnc(SCC(=O)N3CCCC3)s2)cc1	1%	11%	0%	8%	17µM*
CCOC(=O)C1CCN(S(=O)(=O)c2cc3c(cc2C)NC(=O)CO3)CC1	-7%	8%	-2%	.	-3%
CC(C)c1cc(C(=O)Nc2cccc(C(F)(F)F)c2)no1	-5%	-2%	?	-14%	15µM*
Cc1cccc(/C(N)=N/OC(=O)c2ccc(F)cc2)c1	1.6µM*	1µM*	?	?	0.27µM*
O=C(CN1C(=O)NC(Cc2c[nH]c3ccccc23)C1=O)Nc1ccc(F)cc1F (stereo not drawn)	.	.	1%	.	.
